# Test system: RARb homodimer (NR concentration 270 nM)
# Test: PBM binding z-score (relative to random genomic background probes); higher = stronger binding; sequences stand for … in GC…GCGATTGACAGCGTAGAATGAAGG
# Procedure, shortened: (§1)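 On custom Agilent 4×180K arrays, double-stranded probes with 34-nt variable regions carried direct-repeat seeds, single-nucleotide variants, half-site ablations or random human genomic background. Ligand-free nuclear receptor dimers were applied for 1 h, and binding was read with antibodies against each partner (one per run). Binding z-scores come from regression-normalized fluorescence, with the random background probes as reference.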
row,Sequence,PBM binding z-score
1,CCTTACGGGTCACTGCCAGGTTATAGCATTTGGA,3.13
2,TCTTGCAGATCAAGCAGGTTAAGAAAGCCTGAGT,-0.292
3,AGAACGAGGACAATGAGTTGATAGCACGGGTGGC,0.202
4,TCGAGTAGGTTAGTCGGGGCATTCACCCAACATA,0.552
5,ATATGTAGGTTACATCTGGGTCATTCAGGCTATG,3.02
6,CCGAGTAGGTTATTGGGCATTCAGGCAACGGTGA,0.361
7,CCTGCTAGGTCAATAGTCAGCTAAAGCAGCTCGC,2.18
8,CGTCCAAGGTCAAGGTCAGTTAAAGAGACTCGAA,5.26
9,CAAACTAGGTCAAAGGACAAAGTCGAGCCAACCA,3.11
10,ACAGGCAGGTGATGAAGGTAACTCAGGCTATCAT,0.415
11,CCGTACGGGTCACTGACAGGTTATAGCATTTGGA,3.2
12,CCTAGCAGGCCAATCTGGGTCACTCAAGGCTTGA,2.33
13,CAAACTAGGTCAAGGTCAAGGTCGGTTTGTGCCA,5.4
14,GTTTACGGGTCAAAGGTTATAGCATGAATAGAAT,3.41
15,GCTGCTAGGTCAGGGTGGTCAGCTAACGGGTACG,3.07
16,CCAGACAGGTGAGCAGGTAACTCAGCCTCGATTA,0.399
17,TAGCCTAGGCCATTGGGCCAGTATAGTACGCATC,-0.0575
18,GCGACTGGGGCAAAGCAGGTTACGATAAGGTTGG,1.04
19,CGTACGAGGGCATGAGTTGATAGCAAATGCCGAT,0.825
20,GTACCAAGGTGAATAGGTCCTTGATGAGTAGGCG,0.586

row,Sequence,PBM binding z-score
1,GTCCCAAGGTGAATAGGTCGTTGATGAGTAGGCG,2.13
2,GGAACGAGGGAAAAGTTGATAGCATCTGTCGACG,-0.745
3,TCGAGTAGGTTAGTGGCATTCAGAATGGCGTCGA,-0.183
4,CAAACTAGGTCGCGAAAGGTCAAAGTCGAATGAC,5.22
5,TCAGACAGATGAAGGTAACTCAGGTACGCAGTCG,-0.403
6,TAGCCTAGGTCATGGGCCCGTATACCACGCGAAC,2.95
7,CGTCCAAGGTCAGGGAGGTCAGTGAATGCCGAGT,5.45
8,AGTCAAAGTTCATCTAGGTACCGTAAGATATGCT,3.72
9,TCTTATAGGTAAAAGGTGAAAGTCGGTGTGGTAA,1.91
10,TCGAGTACGTTAGGGGCATTCAGAATGGCGTCGA,0.267
11,ATATCTAGGTAAGACTCAGTTCAGTGAAGAACGC,0.918
12,GATACAGGGTCAAGGCCAGAGTCCGCGTATTGAT,3.62
13,TCGTATAGGTAAATGCTAGGTGAAAGTCCGATCT,0.475
14,TCTTGTAGATCAAGCACGTTAAGAAAGCCTGAGT,-0.605
15,CCTGCTAGGTCATTGGTCAGCTAAAGCAGCTCGC,3.25
16,TTACCAAGGGGAAGGTCGTTGATCCCTCTGTAGA,0.634
17,ATACCAAGGTGAACGTGAGGTCGTTGATACTAAC,2.68
18,GCTATTAGTTGGAAGGGCAACCGAATGATTCTCG,0.941
19,TCTTGTAGATCAAGCAGCTTAAGAAAGCCTGAGT,-0.672
20,CCGAGTAGGTTATGGGGCGTTCAGGCAACGGTGA,0.761

# Test system: RARg:RXRa (NR concentration 270 nM, RXRa partner concentration 90 nM)
# Test: as above
# Procedure, shortened: as §1
row,Sequence,PBM binding z-score
1,CCTTACGGGTCACTGCCAGGTTATAGCATTTGGA,5.43
2,TCTTGCAGATCAAGCAGGTTAAGAAAGCCTGAGT,-0.332
3,AGAACGAGGACAATGAGTTGATAGCACGGGTGGC,0.444
4,TCGAGTAGGTTAGTCGGGGCATTCACCCAACATA,0.0959
5,ATATGTAGGTTACATCTGGGTCATTCAGGCTATG,3.33
6,CCGAGTAGGTTATTGGGCATTCAGGCAACGGTGA,0.0352
7,CCTGCTAGGTCAATAGTCAGCTAAAGCAGCTCGC,3.06
8,CGTCCAAGGTCAAGGTCAGTTAAAGAGACTCGAA,6.92
9,CAAACTAGGTCAAAGGACAAAGTCGAGCCAACCA,4.32
10,ACAGGCAGGTGATGAAGGTAACTCAGGCTATCAT,-0.159
11,CCGTACGGGTCACTGACAGGTTATAGCATTTGGA,6.14
12,CCTAGCAGGCCAATCTGGGTCACTCAAGGCTTGA,1.22
13,CAAACTAGGTCAAGGTCAAGGTCGGTTTGTGCCA,6.25
14,GTTTACGGGTCAAAGGTTATAGCATGAATAGAAT,6.91
15,GCTGCTAGGTCAGGGTGGTCAGCTAACGGGTACG,2.91
16,CCAGACAGGTGAGCAGGTAACTCAGCCTCGATTA,0.113
17,TAGCCTAGGCCATTGGGCCAGTATAGTACGCATC,-0.137
18,GCGACTGGGGCAAAGCAGGTTACGATAAGGTTGG,0.351
19,CGTACGAGGGCATGAGTTGATAGCAAATGCCGAT,1.38
20,GTACCAAGGTGAATAGGTCCTTGATGAGTAGGCG,0.974

row,Sequence,PBM binding z-score
1,GTCCCAAGGTGAATAGGTCGTTGATGAGTAGGCG,2.88
2,GGAACGAGGGAAAAGTTGATAGCATCTGTCGACG,-0.112
3,TCGAGTAGGTTAGTGGCATTCAGAATGGCGTCGA,-0.478
4,CAAACTAGGTCGCGAAAGGTCAAAGTCGAATGAC,6.69
5,TCAGACAGATGAAGGTAACTCAGGTACGCAGTCG,0.326
6,TAGCCTAGGTCATGGGCCCGTATACCACGCGAAC,4.3
7,CGTCCAAGGTCAGGGAGGTCAGTGAATGCCGAGT,6.54
8,AGTCAAAGTTCATCTAGGTACCGTAAGATATGCT,5.39
9,TCTTATAGGTAAAAGGTGAAAGTCGGTGTGGTAA,2.24
10,TCGAGTACGTTAGGGGCATTCAGAATGGCGTCGA,0.169
11,ATATCTAGGTAAGACTCAGTTCAGTGAAGAACGC,0.275
12,GATACAGGGTCAAGGCCAGAGTCCGCGTATTGAT,5.35
13,TCGTATAGGTAAATGCTAGGTGAAAGTCCGATCT,0.402
14,TCTTGTAGATCAAGCACGTTAAGAAAGCCTGAGT,-0.0676
15,CCTGCTAGGTCATTGGTCAGCTAAAGCAGCTCGC,3.88
16,TTACCAAGGGGAAGGTCGTTGATCCCTCTGTAGA,0.225
17,ATACCAAGGTGAACGTGAGGTCGTTGATACTAAC,3.63
18,GCTATTAGTTGGAAGGGCAACCGAATGATTCTCG,0.317
19,TCTTGTAGATCAAGCAGCTTAAGAAAGCCTGAGT,-0.336
20,CCGAGTAGGTTATGGGGCGTTCAGGCAACGGTGA,0.491

# — the supplement of paper PMC6555819
